In PubChem BioAssay AID1233 (SRMLSC, 2008):
Results with a measured potency or affinity are listed apart. Activity calls are given as the source filed them.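 The calls were made as follows: active = a dose-response curve fit returns a half-maximal inhibitory concentration, extrapolated values included; inactive = the fit returns no such concentration.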

Each compound was assayed against HMG-CoA reductase [Enterococcus faecalis] (UniProt Q9FD70) (assay: class II HMG-CoA reductase inhibition potency – biochemical, Enterococcus faecalis, confirmation (AID 1233)). Settings: purified E. faecalis HMGR, NADPH absorbance 340 nm kinetics; series mostly up to 100 µM.

outcome, inactive:
COc1ccccc1-c1c(C(F)(F)F)oc2cc(OC(=O)c3cccc([N+](=O)[O-])c3C)ccc2c1=O, COC(=O)C1C(c2ccc(N(C)C)cc2)C(C(=O)OC)S(=O)(=O)CS1(=O)=O (stereo not drawn), CCOc1cc(/C=N\NC(=O)OC(C)(C)C)ccc1OC(=O)c1ccco1, COC(=O)[C@@]1(Cc2ccc(OC)cc2)[C@H]2c3cc(C(=O)N(C)C)n(CCc4ccc(OC)c(Br)c4)c3C[C@H]2CN1C(=O)c1ccccc1, CC1SC(c2ccc(Cl)cc2)NC1=O (stereo not drawn), CCOC(=O)c1sc(NC(=O)CSc2n[nH]c(CC)n2)nc1C, O=C(NCCOc1ccccc1Cl)C(=O)c1c[nH]c2ccccc12, CC1CCCC(NC(=O)CN(C)S(=O)(=O)c2cnc[nH]2)C1C (stereo not drawn), CCOC(=O)C(=O)Nc1ccc([N+](=O)[O-])cc1OC, Cc1ccc(NC(=S)NC(=O)CC2CC(C)(C)OC2=O)cc1 (stereo not drawn), COc1ccc(/C=C/C(=O)NC(=S)NNC(=O)c2cccnc2)cc1OC, NC(=S)NNC(=O)c1cccc(Br)c1, CCOC(=O)c1nnn(-c2ccc(OC)cc2)c1N, COc1ccccc1N(CC(O)CN(c1ccccc1)S(C)(=O)=O)S(=O)(=O)c1ccccc1 (stereo not drawn), Cc1ncc([N+](=O)[O-])n1CC(C)O (stereo not drawn), COC(=O)c1ccc(C(NC(=O)OCc2ccccc2)/C(C)=C/[C@@H](C)C(=O)NCc2ccc(-c3ccccc3)cc2)cc1 (stereo partly drawn), CCCC(=O)NC(=S)Nc1ccc(Cl)cn1, COc1ccc(CNC(=O)COC(=O)[C@H](Cc2c[nH]c3ccccc23)NC(=O)c2cccs2)cc1, COC(=O)C1=C(C)NC(C)=C(C(=O)OC)C1C1CC=CCC1 (stereo not drawn), COc1ccc(C(=O)NC2CCN(C(=S)NCCc3ccccc3)CC2)cc1, O=C(CCc1nc2ccccc2c(=O)[nH]1)N1CCN(C/C=C/c2ccccc2)CC1, COCCNC(=O)C(c1ccccc1C)N(C(=O)Cn1nnc2ccccc21)c1cccnc1 (stereo not drawn), CC(C)CC(O)(CC(C)C)C(=O)NNc1ccccc1, COc1cc(OC)c(OC)cc1/C=N/NC(=S)NCCN1CCOCC1, N#CC(C#N)=Cc1cc2ccccc2nc1N1CCOCC1, Cc1ccc2nc(-c3sc4nc(C)ccc4c3N)[nH]c2c1, CCOC(=O)C1CCN(C(=O)CN(c2ccc3c(c2)OCCO3)S(C)(=O)=O)CC1, Cn1nnnc1SCC(=O)c1ccc(Br)s1, COc1cc(S(=O)(=O)N2CCC(c3nc4ccccc4s3)CC2)ccc1S(=O)(=O)NC1CCCC1, Cc1ccc(S(=O)(=O)N2CCCCC2)cc1C(=O)N1CCN(c2ccccn2)CC1, CCCNC(=O)c1cc2c(C(F)(F)F)nn(C)c2s1, CCc1c(C#N)c(N)nc(SCC(=O)OCc2ccccc2)c1C#N, Clc1cccc(CN2CCC(Cc3ccccc3)CC2)c1, CC(C)(C)Cc1nnc(NS(=O)(=O)c2ccccc2)s1, CNC(=S)N/N=C(\C)c1ccc(N2CCOCC2)cc1, COc1ccc(CN2CCNC(=O)C2CC(=O)NCCc2c[nH]c3ccccc23)c(OC)c1 (stereo not drawn), Cc1cc(SCn2nnc3ccccc3c2=O)nc2ccccc12, CCOC(=O)/C(C#N)=C1/C(=O)N(Cc2ccccc2)c2ccccc21
